From PubChem BioAssay (EPA / NIEHS)
Calls of active or inactive are those of the source. How the source made its calls: active means hit-call score of the fitted dose curve at least 0.9, where 1 is the maximum; inactive means score below 0.9.

What was measured:
Conditions in all cases: mRNA level, 48 h; actives raise or lower the signal
[1] = read-out: Heat shock 70 kDa protein 1 (HSPA1A), gene 3303; experiment: LTEA_HepaRG_HSPA1A: Life Technologies and Expression Analysis (LTEA) Assay for Heat shock 70 kDa protein 1 (HSPA1A) using HepaRG (AID 2283502)
In short: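 Differentiated human HepaRG cells in serum-free induction medium were exposed in duplicate for 48 h to eight concentrations (top 100 uM, half-log steps, 0.5% DMSO). HSPA1A mRNA was quantified by qRT-PCR, normalized to ACTB, GAPDH and POLR2A, and fitted bidirectionally against DMSO.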

[2] = read-out: Hypoxia-inducible factor 1-alpha (Homo sapiens) (UniProt Q16665); experiment: LTEA_HepaRG_HIF1A: Life Technologies and Expression Analysis (LTEA) Assay for Hypoxia-inducible factor 1 (HIF1A) Trancription factor using HepaRG (AID 2283503)
In short: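 HepaRG, 48 h exposure, 8-pt half-log series from 100 uM, 0.5% DMSO vehicle, duplicates. Readout: HIF1A transcript by qRT-PCR (Fluidigm array), housekeeping-normalised. Bidirectional curve fit vs DMSO baseline.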

[3] = read-out: 3-Hydroxy-3-Methylglutaryl-CoA Synthase 2 (HMGCS2), HMGCS2 (gene 3158); experiment: LTEA_HepaRG_HMGCS2: Life Technologies and Expression Analysis (LTEA) Assay for 3-Hydroxy-3-Methylglutaryl-CoA Synthase 2 (HMGCS2) using HepaRG (AID 2283504)
In short: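 Human HepaRG cells in serum-free induction medium were exposed in duplicate for 48 h to 8-point half-log series from 100 uM top in 0.5% DMSO. HMGCS2 mRNA measured by TaqMan qRT-PCR, normalised to ACTB, GAPDH, POLR2A; bidirectional fit versus DMSO.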

[4] = read-out: HGF (gene 3082); experiment: LTEA_HepaRG_HGF: Life Technologies and Expression Analysis (LTEA) Assay for Hepatocyte Growth Facto (HGF) using HepaRG (AID 2283505)
In short: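 Differentiated HepaRG cells in serum-free induction medium exposed 48 h in duplicate, 8 half-log concentrations from 100 uM in 0.5% DMSO. HGF mRNA by qRT-PCR, normalised to ACTB, GAPDH, POLR2A; bidirectional fitting.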

[5] = read-out: Insulin Like Growth Factor 1 (IGF1), IGF1 (gene 3479); experiment: LTEA_HepaRG_IGF1: Life Technologies and Expression Analysis (LTEA) Assay for Insulin Like Growth Factor 1 (IGF1) using HepaRG (AID 2283506)
In short: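 Differentiated human HepaRG cells were dosed for 48 h in serum-free induction medium with 0.5% DMSO, eight half-log concentrations up to 100 uM, in duplicate. IGF1 mRNA was quantified by qRT-PCR normalized to ACTB, GAPDH, POLR2A; bidirectional fitting versus DMSO.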

[6] = read-out: Intercellular Adhesion Molecule 1 (ICAM1), ICAM1 (gene 3383); experiment: LTEA_HepaRG_ICAM1: Life Technologies and Expression Analysis (LTEA) Assay for Intercellular Adhesion Molecule 1 (ICAM1) using HepaRG (AID 2283507)
In short: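 Differentiated human HepaRG cells in serum-free induction medium exposed 48 h in duplicate to 8 half-log concentrations (top 100 uM, 0.5% DMSO). ICAM1 mRNA quantified by TaqMan qRT-PCR, normalized to ACTB, GAPDH and POLR2A; bidirectional fitting versus DMSO.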

[7] = read-out: Insulin-like growth factor-binding protein 1 (IGFBP1), IGFBP1 (gene 3484); experiment: LTEA_HepaRG_IGFBP1: Life Technologies and Expression Analysis (LTEA) Assay for Insulin-like growth factor-binding protein 1 (IGFBP1) using HepaRG (AID 2283508)
In short: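 HepaRG cells, plated 48 h then switched to serum-free induction medium, exposed in duplicate for 48 h to 8-point half-log series from 100 uM in 0.5% DMSO. mRNA measured by qRT-PCR, normalized to ACTB/GAPDH/POLR2A; bidirectional fit versus DMSO.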

[8] = read-out: Interleukin 6 (IL6), IL6 (gene 3569); experiment: LTEA_HepaRG_IL6: Life Technologies and Expression Analysis (LTEA) Assay for Interleukin 6 (IL6) using HepaRG (AID 2283509)
In short: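 HepaRG, ~100,000 cells/well, 48 h pre-culture; serum-free induction medium; cmpd 8-pt half-log from 100 uM, 0.5% DMSO, duplicate, 48 h. Lysis in RLT, TaqMan qRT-PCR; gain or loss vs DMSO.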

[9] = read-out: Interleukin 6 Receptor (IL6R), IL6R (gene 3570); experiment: LTEA_HepaRG_IL6R: Life Technologies and Expression Analysis (LTEA) Assay for Interleukin 6 Receptor (IL6R) using HepaRG (AID 2283510)
In short: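 Differentiated human HepaRG cells, plated 48 h then switched to serum-free induction medium, were dosed in duplicate for 48 h at eight half-log concentrations up to 100 uM in 0.5% DMSO. IL6R mRNA quantified by qRT-PCR, normalized to ACTB/GAPDH/POLR2A; bidirectional fit versus DMSO.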

[10] = read-out: Keratin 19 (KRT19), KRT19 (gene 3880); experiment: LTEA_HepaRG_KRT19: Life Technologies and Expression Analysis (LTEA) Assay for Keratin 19 (KRT19) using HepaRG (AID 2283512)
In short: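 Differentiated HepaRG cells in serum-free induction medium, exposed 48 h in duplicate to 8 half-log concentrations up to 100 uM in 0.5% DMSO. KRT19 mRNA by qRT-PCR, normalized to ACTB, GAPDH, POLR2A; bidirectional fit vs DMSO.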

[11] = read-out: JUN Transcription Factor, JUN (gene 3725); experiment: LTEA_HepaRG_JUN: Life Technologies and Expression Analysis (LTEA) Assay for JUN Transcription Factor using HepaRG (AID 2283513)
In short: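 Differentiated HepaRG cells were exposed to chemicals for 48 h in serum-free induction medium, 8 concentrations from 100 uM in half-log steps, 0.5% DMSO vehicle, in duplicate. JUN mRNA was quantified by TaqMan qRT-PCR, normalized to ACTB, GAPDH, POLR2A.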

[12] = read-out: Lipase C (LIPC), LIPC (gene 3990); experiment: LTEA_HepaRG_LIPC: Life Technologies and Expression Analysis (LTEA) Assay for Lipase C (LIPC) using HepaRG (AID 2283514)
In short: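 Read-out is LIPC transcript level by TaqMan qRT-PCR, normalized to three housekeeping genes, after 48 h chemical treatment of human HepaRG liver cells. Curves span eight concentrations topping at 100 uM; activity in either direction scored relative to 0.5% DMSO.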

[13] = read-out: MicroRNA 122 (MIR122), gene 406906; experiment: LTEA_HepaRG_MIR122: Life Technologies and Expression Analysis (LTEA) Assay for MicroRNA 122 (MIR122) using HepaRG (AID 2283516); further: the transcript read is the microRNA miR-122
In short: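 Differentiated human HepaRG cells were exposed 48 h in serum-free induction medium to eight half-log concentrations (top 100 uM, 0.5% DMSO). Transcript level was measured by TaqMan qRT-PCR, normalized to ACTB, GAPDH and POLR2A, and fitted bidirectionally versus DMSO.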

[14] = read-out: matrix metalloproteinase-10 (MMP10), MMP10 (gene 4319); experiment: LTEA_HepaRG_MMP10: Life Technologies and Expression Analysis (LTEA) Assay for matrix metalloproteinase-10 (MMP10) using HepaRG (AID 2283517)
In short: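 Gain or loss of MMP10 mRNA is fitted relative to the 0.5% DMSO vehicle. The human hepatic line HepaRG receives a 48-hour serum-free exposure, in duplicate, with a maximum concentration of 100 uM.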

[15] = read-out: MYC, MYC (gene 4609); experiment: LTEA_HepaRG_MYC: Life Technologies and Expression Analysis (LTEA) Assay for MYC using HepaRG (AID 2283518)
In short: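 Differentiated HepaRG cells exposed 48 h in serum-free induction medium to 8 concentrations (top 100 uM, half-log steps; 0.5% DMSO), duplicate. MYC mRNA measured by Fluidigm qRT-PCR, normalized to ACTB, GAPDH, POLR2A; bidirectional fit versus DMSO.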

[16] = read-out: matrix metalloproteinase-3 (MMP3), MMP3 (gene 4314); experiment: LTEA_HepaRG_MMP3: Life Technologies and Expression Analysis (LTEA) Assay for matrix metalloproteinase-3 (MMP3) using HepaRG (AID 2283519)
In short: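 HepaRG, human; 48 h dosing, 8 conc. (max 100 uM, half-log), duplicate, 0.5% DMSO. Readout: MMP3 transcript by Fluidigm TaqMan qRT-PCR, ACTB/GAPDH/POLR2A-normalised. Gain or loss fitted vs DMSO.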

[17] = read-out: Paternally Expressed 10 (PEG10), PEG10 (gene 23089); experiment: LTEA_HepaRG_PEG10: Life Technologies and Expression Analysis (LTEA) Assay for Paternally Expressed 10 (PEG10) using HepaRG (AID 2283520)
In short: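 Differentiated HepaRG cells, plated 48 h then switched to serum-free induction medium, were exposed in duplicate for 48 h to eight half-log concentrations topping at 100 uM in 0.5% DMSO. PEG10 mRNA was quantified by TaqMan qRT-PCR, normalised to ACTB, GAPDH and POLR2A.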

[18] = read-out: Nuclear factor NF-kappa-B p105 subunit (Homo sapiens) (UniProt P19838); experiment: LTEA_HepaRG_NFKB1: Life Technologies and Expression Analysis (LTEA) Assay for Nuclear Factor Kappa B Subunit 1 (NFKB1) using HepaRG (AID 2283521)
In short: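 HepaRG, 48 h exposure; 8-pt half-log series from 100 uM in 0.5% DMSO; duplicates. Readout: NFKB1 mRNA by qRT-PCR (Fluidigm arrays), housekeeping-normalized. Gain/loss fit vs DMSO baseline.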

[19] = read-out: Potassium channel subfamily K member 1 (KCNK1), KCNK1 (gene 3775); experiment: LTEA_HepaRG_KCNK1: Life Technologies and Expression Analysis (LTEA) Assay for Potassium channel subfamily K member 1 (KCNK1) using HepaRG (AID 2283511)
In short: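 Gain or loss of KCNK1 mRNA is the read-out, quantified by qRT-PCR against three housekeeping genes after 48 h chemical treatment of human HepaRG liver cells. Concentrations ran from 100 uM downward in half-log steps, vehicle 0.5% DMSO.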

[20] = read-out: Lipoprotein lipase (LPL), LPL (gene 4023); experiment: LTEA_HepaRG_LPL: Life Technologies and Expression Analysis (LTEA) Assay for Lipoprotein lipase (LPL) using HepaRG (AID 2283515)
In short: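 Read-out is LPL transcript level by qRT-PCR, normalized to three housekeeping genes and fitted bidirectionally against the DMSO control. Human HepaRG cells received chemicals for 48 h at up to 100 uM.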

Measured: AC50

Sequence of Hypoxia-inducible factor 1-alpha (Homo sapiens) (Q16665 whole entry, looked up): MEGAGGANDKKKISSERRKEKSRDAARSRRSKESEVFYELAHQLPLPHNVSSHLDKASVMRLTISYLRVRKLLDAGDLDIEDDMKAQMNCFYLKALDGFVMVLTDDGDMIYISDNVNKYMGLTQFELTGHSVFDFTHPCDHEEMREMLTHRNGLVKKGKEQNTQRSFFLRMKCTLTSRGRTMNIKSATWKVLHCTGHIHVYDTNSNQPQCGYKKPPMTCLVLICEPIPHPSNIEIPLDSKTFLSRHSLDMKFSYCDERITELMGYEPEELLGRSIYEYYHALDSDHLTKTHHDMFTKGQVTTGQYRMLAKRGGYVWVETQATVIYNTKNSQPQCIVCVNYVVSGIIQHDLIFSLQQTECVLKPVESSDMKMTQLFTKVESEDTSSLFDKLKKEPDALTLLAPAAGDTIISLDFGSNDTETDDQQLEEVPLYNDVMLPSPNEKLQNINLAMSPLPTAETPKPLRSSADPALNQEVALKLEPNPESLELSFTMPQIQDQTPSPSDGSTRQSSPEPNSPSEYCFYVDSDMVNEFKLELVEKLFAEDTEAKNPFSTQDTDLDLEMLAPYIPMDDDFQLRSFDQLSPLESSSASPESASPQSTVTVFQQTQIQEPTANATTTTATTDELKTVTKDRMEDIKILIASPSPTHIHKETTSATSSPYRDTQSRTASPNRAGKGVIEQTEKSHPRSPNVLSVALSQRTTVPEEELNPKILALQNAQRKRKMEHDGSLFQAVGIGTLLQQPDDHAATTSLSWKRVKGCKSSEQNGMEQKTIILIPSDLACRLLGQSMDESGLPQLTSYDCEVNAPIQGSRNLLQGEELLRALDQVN
Sequence of Nuclear factor NF-kappa-B p105 subunit (Homo sapiens) (P19838 whole entry, looked up): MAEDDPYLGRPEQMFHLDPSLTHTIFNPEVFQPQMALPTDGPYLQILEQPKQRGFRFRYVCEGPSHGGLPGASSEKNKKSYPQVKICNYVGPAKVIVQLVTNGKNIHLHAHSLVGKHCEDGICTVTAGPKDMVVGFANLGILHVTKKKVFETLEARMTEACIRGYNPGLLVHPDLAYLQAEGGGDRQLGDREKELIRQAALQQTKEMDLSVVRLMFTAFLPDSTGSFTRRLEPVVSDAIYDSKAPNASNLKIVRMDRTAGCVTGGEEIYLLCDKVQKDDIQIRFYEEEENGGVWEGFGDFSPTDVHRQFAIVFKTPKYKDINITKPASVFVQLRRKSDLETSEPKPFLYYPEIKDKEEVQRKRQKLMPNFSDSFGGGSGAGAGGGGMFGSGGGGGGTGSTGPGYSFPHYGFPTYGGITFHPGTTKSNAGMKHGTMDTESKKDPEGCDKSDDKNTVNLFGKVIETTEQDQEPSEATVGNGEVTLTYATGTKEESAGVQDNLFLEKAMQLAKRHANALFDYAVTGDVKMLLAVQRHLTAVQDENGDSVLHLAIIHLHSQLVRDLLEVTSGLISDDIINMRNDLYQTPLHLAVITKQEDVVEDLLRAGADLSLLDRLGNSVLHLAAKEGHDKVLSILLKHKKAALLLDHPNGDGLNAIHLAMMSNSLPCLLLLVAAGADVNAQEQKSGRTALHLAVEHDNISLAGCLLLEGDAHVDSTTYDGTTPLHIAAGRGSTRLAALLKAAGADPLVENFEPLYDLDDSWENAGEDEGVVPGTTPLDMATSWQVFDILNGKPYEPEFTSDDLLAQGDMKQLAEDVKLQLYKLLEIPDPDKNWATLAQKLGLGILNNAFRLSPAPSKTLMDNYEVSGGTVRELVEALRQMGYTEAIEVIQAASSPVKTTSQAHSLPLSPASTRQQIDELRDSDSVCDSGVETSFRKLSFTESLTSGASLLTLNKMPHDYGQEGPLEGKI

Cc1cccc(N)c1N
active: [3] 50 µM | [5] 50 µM | [7] 22.9 µM | [10] 21.3 µM | [12] 58.7 µM | [13] 50 µM | [17] 50 µM
not listed: [19] | [20]
inactive: all other assays above

[As]#[In]
not listed: [8]
inactive: all other assays above

Nc1ccc([N+](=O)[O-])cc1
not listed: [13] | [19]
inactive: all other assays above

[Cl-].[Cl-].[Hg+2]
active: [10] 29.3 µM
not listed: [13] | [20]
inactive: all other assays above

C[N+](C)(C)CC1CO1 (stereo not drawn)
not listed: [8] | [13] | [18]
inactive: all other assays above

CC(C)(C)OOC(=O)c1ccccc1
inactive: all assays above

CNC(=O)Oc1cccc2c1OC(C)(C)C2
active: [3] 38.8 µM
not listed: [18] | [19]
inactive: all other assays above
